Measured values published in PubChem BioAssay (NCI).
About 83,000 compounds went through this panel and 20% of them were active in at least one assay; those are over-represented in the sample as a whole.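 Results are percent growth after 48 hours of single-concentration exposure. 100 means growth as in untreated cells, lower positive values show inhibition; negative values down to -100 show cell death.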 Calls of active or inactive are those of the source. The calls were made as follows: active = growth percent below 10; inactive = the rest.

Key:
Assay in all cases: NCI-60 one-dose screen, 48 h (100 = growth as untreated, 0 = no growth, -100 = all killed)
Details in all cases: 10 µM unless noted
EKVX NSCLC = system: EKVX NSCLC
SN12C renal = system: SN12C renal
UO-31 renal = system: UO-31 renal
TK-10 renal = system: TK-10 renal
ACHN renal = system: ACHN renal
CAKI-1 renal = system: CAKI-1 renal
A498 renal = system: A498 renal
CCRF-CEM leukemia = system: CCRF-CEM leukemia
MOLT-4 leukemia = system: MOLT-4 leukemia

Measured: growth

Cc1cc(Oc2ccccc2)ccc1Nc1ncnc2ccc(-c3cnc(Cl)c(NS(C)(=O)=O)c3)cc12
inactive: EKVX NSCLC 21.3% | SN12C renal 35.6% | ACHN renal 30.4% | CCRF-CEM leukemia 21.2%
active: UO-31 renal 3.47% | TK-10 renal 4.28% | CAKI-1 renal 2.11% | A498 renal -30.8% | MOLT-4 leukemia -0.671%

Cc1cc(Nc2ncnc3ccc(NC4=NC(C)(C)CO4)cc23)ccc1Oc1ccn2ncnc2c1
inactive: EKVX NSCLC 41.6% | SN12C renal 33.1% | UO-31 renal 14.9% | ACHN renal 21.1% | CAKI-1 renal 13.8% | CCRF-CEM leukemia 11.7% | MOLT-4 leukemia 16.7%
active: TK-10 renal 1.72% | A498 renal -16%

COC(=O)[C@@H](OC)[C@@H]1Cc2cc3cc(OC4CC(OC5CC(O)C(O)C(C)O5)C(O)C(C)O4)c(C)c(O)c3c(O)c2C(=O)[C@H]1OC1CC(OC2CC(OC3CC(C)(O)C(O)C(C)O3)C(O)C(C)O2)C(O)C(C)O1 (stereo partly drawn)
active: EKVX NSCLC 9.91% | SN12C renal 9.04% | UO-31 renal -9.9% | ACHN renal 4.79% | A498 renal -42.9% | CCRF-CEM leukemia 2.91% | MOLT-4 leukemia -9.54%
inactive: TK-10 renal 13.7% | CAKI-1 renal 14.8%

NC[C@@](O)(c1ccc(Cl)cc1)c1ccc(-c2cn[nH]c2)cc1
active: UO-31 renal -13.6% | TK-10 renal 5.87% | A498 renal -2.12%
inactive: EKVX NSCLC 27.1% | SN12C renal 29.3% | ACHN renal 11.6% | CAKI-1 renal 11.3% | CCRF-CEM leukemia 15.8% | MOLT-4 leukemia 13.2%

Clc1ccc(Nc2nccc(Nc3ccc4[nH]ncc4c3)n2)cc1
active: CCRF-CEM leukemia 5.15%
inactive: EKVX NSCLC 66.7% | SN12C renal 51.6% | UO-31 renal 17.4% | TK-10 renal 61.6% | ACHN renal 47.4% | CAKI-1 renal 52.3% | A498 renal 39.1% | MOLT-4 leukemia 23%

O=C1NC(=O)[C@@H](c2cn3c4c(cccc24)CCC3)[C@@H]1c1c[nH]c2ccccc12
inactive: EKVX NSCLC 31.4% | SN12C renal 31.1% | UO-31 renal 45.9% | TK-10 renal 43% | ACHN renal 35.7% | CAKI-1 renal 27% | A498 renal 11.8% | CCRF-CEM leukemia 20.9% | MOLT-4 leukemia 18.6%

CC1=CC2c3oc(-c4ccccc4)c(C(=O)c4ccccc4)c3CNC2C=C1 (stereo not drawn)
inactive: EKVX NSCLC 107% | SN12C renal 88.5% | UO-31 renal 72.2% | TK-10 renal 96% | ACHN renal 87.4% | CAKI-1 renal 94.8% | A498 renal 100% | CCRF-CEM leukemia 76.1% | MOLT-4 leukemia 101%

CC[C@@H]1C(=O)N(C)c2cnc(Nc3ccc(C(=O)NC4CCN(C)CC4)cc3OC)nc2N1C1CCCC1
inactive: EKVX NSCLC 31.6% | UO-31 renal 13.4% | TK-10 renal 14.9% | ACHN renal 21.2% | CAKI-1 renal 23%
active: SN12C renal 2.27% | A498 renal -28.3% | CCRF-CEM leukemia -0.208% | MOLT-4 leukemia -14%

COCCN1CCN(Cc2ccc(-c3n[nH]c4c3C(=O)c3c(NC(=O)NN5CCOCC5)cccc3-4)cc2)CC1
active: EKVX NSCLC -3.26% | SN12C renal 7.64% | UO-31 renal -14.2% | TK-10 renal -30.9% | ACHN renal 3.84% | CAKI-1 renal -18.3% | A498 renal -22% | CCRF-CEM leukemia -15.3% | MOLT-4 leukemia -15%

Cn1ccnc1C(=O)/C=C/c1ccc(CC(=O)Nc2ccc(S(F)(F)(F)(F)F)cc2)cc1
active: EKVX NSCLC -27.4% | SN12C renal -11.8% | UO-31 renal -90.5% | TK-10 renal 5.88% | ACHN renal -21.6% | CAKI-1 renal -31.4% | CCRF-CEM leukemia 8.93% | MOLT-4 leukemia -10.5%
inactive: A498 renal 13.5%

Cc1ccccc1N1C(c2ccccc2)=NNC12C=CC(=O)C=C2Cl (stereo not drawn)
inactive: EKVX NSCLC 111% | SN12C renal 96.3% | UO-31 renal 88.8% | TK-10 renal 109% | ACHN renal 100% | CAKI-1 renal 105% | A498 renal 109% | CCRF-CEM leukemia 101% | MOLT-4 leukemia 94.7%

COc1cc2nccc(Oc3ccc(NC(=O)Nc4cc(C)on4)c(Cl)c3)c2cc1OC
inactive: EKVX NSCLC 37.6% | SN12C renal 11.6% | ACHN renal 13.7% | CCRF-CEM leukemia 22.3%
active: UO-31 renal -15.3% | TK-10 renal -15.8% | CAKI-1 renal 2.09% | A498 renal -35.9% | MOLT-4 leukemia 7.51%

COc1cc2ncnc(Oc3cccc(NC(=O)Nc4cc(C(C)(C)C(F)(F)F)on4)c3)c2cc1OC
inactive: EKVX NSCLC 26.1% | SN12C renal 21.1% | CCRF-CEM leukemia 39.7% | MOLT-4 leukemia 13.3%
active: UO-31 renal -0.0562% | TK-10 renal -7.18% | ACHN renal 3.9% | CAKI-1 renal 8.99% | A498 renal -24.9%

Cc1ccc(C(=O)Nc2ccc(CN3CCN(C)CC3)c(C(F)(F)F)c2)cc1C#Cc1cnc2cccnn12
active: EKVX NSCLC -84.4% | SN12C renal -92.8% | UO-31 renal -93.6% | TK-10 renal -98.7% | ACHN renal -100% | CAKI-1 renal -99.9% | A498 renal -96.8% | CCRF-CEM leukemia -29.5% | MOLT-4 leukemia -62.3%

O=C(O)c1ccc2c(c1)nc(Nc1cccc(Cl)c1)c1ccncc12
active: UO-31 renal -14% | TK-10 renal 0.456% | ACHN renal -0.277% | CAKI-1 renal -16.7% | A498 renal -49.9% | CCRF-CEM leukemia 3.22% | MOLT-4 leukemia -6.15%
inactive: EKVX NSCLC 19.6% | SN12C renal 12.5%

O=C(Nc1nc2cccc(-c3ccc(CN4CCS(=O)(=O)CC4)cc3)n2n1)C1CC1
inactive: EKVX NSCLC 106% | SN12C renal 76.8% | UO-31 renal 75.3% | TK-10 renal 66.3% | ACHN renal 93.6% | CAKI-1 renal 88.4% | A498 renal 60.8% | CCRF-CEM leukemia 30.9% | MOLT-4 leukemia 41%

CNC(=O)c1cc(Oc2ccc3nc(NC(=O)Nc4ccc(Cl)c(C(F)(F)F)c4)sc3c2)ccn1
active: EKVX NSCLC 9.24% | UO-31 renal -7.14% | TK-10 renal -55.1% | ACHN renal -22.2%
inactive: SN12C renal 15.6% | CAKI-1 renal 53.4% | A498 renal 30% | CCRF-CEM leukemia 27.8% | MOLT-4 leukemia 38%

CN[C@@H]1C[C@H]2O[C@@](C)([C@@H]1OC)n1c3ccccc3c3c4c(c5c6ccccc6n2c5c31)C(=O)N[C@H]4O
active: EKVX NSCLC -4.21% | SN12C renal -38.7% | UO-31 renal -64.4% | TK-10 renal -34% | ACHN renal 5.01% | CAKI-1 renal -59.7% | A498 renal -97.1% | CCRF-CEM leukemia 0.26% | MOLT-4 leukemia 0.831%

CC/C=C\C[C@H]1C/C=C2/C(=O)C=C[C@@H]2C/C=C\CCCC(=O)O1
active: SN12C renal -27.8% | UO-31 renal -90.3% | TK-10 renal -38.3% | ACHN renal -89.3% | CAKI-1 renal -35.8% | A498 renal -50.6% | CCRF-CEM leukemia -14.5% | MOLT-4 leukemia -4.8%
inactive: EKVX NSCLC 11.8%

CCOc1cccc(/C=N/NC(=O)c2ccccc2Nc2ccnc(C(F)(F)F)c2)c1O
inactive: EKVX NSCLC 10.6% | SN12C renal 27.2% | TK-10 renal 23.5%
active: UO-31 renal -15.1% | ACHN renal 5.76% | CAKI-1 renal 4.57% | A498 renal -10.8% | CCRF-CEM leukemia -37.3% | MOLT-4 leukemia -10.9%

CO[C@H]1C[C@@H]2CC[C@@H](C)[C@@](O)(O2)C(=O)C(=O)N2CCCC[C@H]2C(=O)O[C@H]([C@H](C)C[C@@H]2CC[C@@H](OCCO)[C@H](OC)C2)CC(=O)[C@H](C)/C=C(\C)[C@@H](O)[C@H](OC)C(=O)[C@H](C)C[C@H](C)\C=C/C=C/C=C/1C
inactive: EKVX NSCLC 54.9% | SN12C renal 54.3% | UO-31 renal 16.6% | TK-10 renal 63.8% | ACHN renal 48.6% | CAKI-1 renal 47.6% | A498 renal 25.8% | CCRF-CEM leukemia 35% | MOLT-4 leukemia 33.3%

COc1cc2ncnc3c2cc1OCCCCCN(C)Cc1ccc(Br)cc1N3
active: TK-10 renal 3.42% | ACHN renal 8.64%
inactive: EKVX NSCLC 21.4% | SN12C renal 32.5% | UO-31 renal 11.2% | CAKI-1 renal 19.3% | A498 renal 60.9% | CCRF-CEM leukemia 51.8% | MOLT-4 leukemia 22.1%

CCNC(=O)C#Cc1ccc2c(C(=Nc3ccc(CN(C)C)cc3)c3ccccc3)c(O)[nH]c2c1
inactive: EKVX NSCLC 49% | SN12C renal 36.5% | TK-10 renal 25.7% | ACHN renal 35.6% | CAKI-1 renal 32.7% | CCRF-CEM leukemia 17.3% | MOLT-4 leukemia 10.9%
active: UO-31 renal 8.22% | A498 renal -40.3%

CCCCn1c(C)nc2ccc(Nc3nc(N4CCN(C)CC4)nc4nc[nH]c34)cc21
inactive: EKVX NSCLC 96.9% | SN12C renal 87.3% | UO-31 renal 83.7% | TK-10 renal 104% | ACHN renal 106% | CAKI-1 renal 99.8% | A498 renal 71.7% | CCRF-CEM leukemia 90.5% | MOLT-4 leukemia 87.1%

COc1cc2cc(NCc3ccc(F)cc3)nc(C)c2cc1OC
inactive: EKVX NSCLC 78.7% | SN12C renal 51% | UO-31 renal 49.6% | TK-10 renal 46.7% | ACHN renal 60.4% | CAKI-1 renal 67% | A498 renal 27.4% | CCRF-CEM leukemia 41.9% | MOLT-4 leukemia 35.2%

CN(C)CCOC(=O)Nc1nc2ccc(Sc3ccccc3)cc2[nH]1
inactive: EKVX NSCLC 47.1% | SN12C renal 40.5% | UO-31 renal 31.5% | TK-10 renal 49.4% | ACHN renal 46.2% | CAKI-1 renal 33.9% | CCRF-CEM leukemia 22.4% | MOLT-4 leukemia 41%
active: A498 renal -3.9%

CCn1c(-c2nonc2N)nc2c(C#CC(C)(C)O)ncc(OC[C@H]3CCCNC3)c21
inactive: EKVX NSCLC 91.9% | SN12C renal 55.7% | UO-31 renal 50.7% | TK-10 renal 46.2% | ACHN renal 78.4% | CAKI-1 renal 54.5% | A498 renal 42.3% | CCRF-CEM leukemia 28.7% | MOLT-4 leukemia 18.5%
